# Measurements published in PubChem BioAssay (EPA / NIEHS).
# Results filed as inconclusive are left out. The source made the active and inactive calls. How the source made its calls: active means hit-call score of the fitted dose curve at least 0.9, where 1 is the maximum; inconclusive means response in the unintended direction; inactive means score below 0.9.
# Assay: ATG_XTT_Cytotoxicity: Cytotoxicity Assessment in the Attagene TRANS-FACTORIAL HepG2 Assay (AID 2283584)
# Procedure, shortened: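 HepG2 cells transiently transfected with GAL4-UAS multiple reporter units, dosed 24 h; cytotoxicity read by XTT as loss of signal versus DMSO baseline.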
row,Compound,outcome
1,O=CC1CC1,inactive
2,CCO[Si](CCCN=C=O)(OCC)OCC,inactive
3,CCCCCCCCCCOC(C)=O,inactive
4,Nc1ccc(Oc2ccc(N)c(N)c2)cc1,inactive
5,Cc1ccc(C2OC[C@@H]3OC(c4ccc(C)cc4)O[C@H]([C@H](O)CO)[C@@H]3O2)cc1 (some centres undefined),inactive
6,CCC(=O)Oc1ccc(/C(CC)=C(\CC)c2ccc(OC(=O)CC)cc2)cc1,inactive
7,C=CCCCCCCCCC(=O)OCCCC,inactive
8,CC(=O)C=CC1C(C)=CCC(C)C1(C)C (centres undefined),inactive
9,c1cc(C(c2ccc(OCC3CO3)cc2)C(c2ccc(OCC3CO3)cc2)c2ccc(OCC3CO3)cc2)ccc1OCC1CO1 (centres undefined),inactive
10,C=CC(C)(CCC=C(C)C)OC(=O)C(C)C (centres undefined),inactive
11,CCN(CCO)c1cccc(C)c1,inactive
12,O=[N+]([O-])c1ccc(CO)cc1,inactive
13,CC(=O)OC1C2(C)CCC(C2)C1(C)C (centres undefined),inactive
14,CCC(CC)C(=O)O,inactive
15,Cn1c(=O)[nH]c2ncn(C)c2c1=O,inactive
16,O=S(=O)(O)c1ccc2cc(O)c(S(=O)(=O)O)cc2c1,inactive
17,CCOc1nc(F)cc2nc(S(=O)(=O)Nc3c(Cl)cccc3C(=O)OC)nn12,inactive
18,CC(C)c1ccc(C#N)cc1,inactive
19,O=c1c2ccccc2oc2ccccc12,inactive
20,C=C[Si](OC(C)=O)(OC(C)=O)OC(C)=O,inactive

row,Compound,outcome
1,O=C(O)c1cc(Cl)cc([N+](=O)[O-])c1Cl,inactive
2,Clc1nc2ccccc2s1,inactive
3,CC(C)CCCCCOC(=O)CCS,inactive
4,CCCCCCCC(C)=O,inactive
5,O=C1CCC(=O)N1Cl,inactive
6,CCOC(=O)[C@H](C)O,inactive
7,C=CCOCC(O)CCl (centres undefined),inactive
8,CC1(C)O[C@@H]2C[C@H]3[C@@H]4C[C@H](F)C5=CC(=O)C=C[C@]5(C)[C@@]4(F)[C@@H](O)C[C@]3(C)[C@]2(C(=O)CO)O1,inactive
9,COc1ccc(-c2coc3cc(O)ccc3c2=O)cc1,inactive
10,CCc1c(C(=O)O)c(=O)cnn1-c1ccc(Cl)cc1,inactive
11,CC(=O)CC(N)=O,inactive
12,COc1c2ccoc2cc2oc(=O)ccc12,inactive
13,O=S(=O)(O)c1cc(S(=O)(=O)O)c2ccc3c(S(=O)(=O)O)cc(S(=O)(=O)O)c4ccc1c2c43,inactive
14,CC1(C)[C@H]2CC[C@]1(C)C(=O)C2,inactive
15,CC[C@H]1OC(=O)[C@H](C)[C@@H](O[C@H]2C[C@@](C)(OC)[C@@H](O)[C@H](C)O2)[C@H](C)[C@@H](O[C@@H]2O[C@H](C)C[C@H](N(C)C)[C@H]2O)[C@](C)(O)C[C@@H](C)C(=NOCOCCOC)[C@H](C)[C@@H](O)[C@]1(C)O,inactive
16,ON(Cc1ccccc1)Cc1ccccc1,inactive
17,CCOC(=O)c1ccccc1C(=C1C=C(Br)C(=O)C(Br)=C1)c1cc(Br)c(O)c(Br)c1,inactive
18,CCCCCCOC(=O)C(C)CC (centres undefined),inactive
19,O=C(c1ccc(O)cc1)c1ccc(O)cc1O,inactive
